Among all 69,000 compounds or so, about 8,600 (12%) showed an effect of 50% or more. Only a selection was taken, and strong results are over-represented in it overall.
These compounds were tested on Plasmodium berghei (assay: Screen against P. berghei liver stage (PbLuc), transformed with Luciferase, at 10uM). Conditions: tested at 10 uM.
Assay type: functional, HepG2

Row | SMILES | INHIBITION [%]
1 | COCCNc1ccc(CNC(=O)Nc2cn[nH]c2)cc1 | 6.14
2 | CCNc1ncc(C(=O)N(C)C(C)c2ccc3c(c2)OCCO3)cn1 (stereo not given) | 15.8
3 | CCOC1COC2(CCN(S(=O)(=O)c3ccc(F)cc3)CC2)C1 (stereo not given) | 45.7
4 | O=C(c1ccc(F)c(Br)c1)N1CCCN2CCCC2C1 (stereo not given) | 59.4
5 | CN(CC(=O)NC1CCOCC1)C1CCCN(c2cccnn2)C1 (stereo not given) | 26.5
6 | Cn1cc(CCC(=O)N2C[C@H]3CC[C@@H](C2)N(Cc2ccccn2)C3)cn1 | 6.11
7 | CCOCCCNc1ncc(-c2onc(C)c2C)c(-c2ccco2)n1 | 27.465
8 | COc1cccc(COc2nc(C(C)C)no2)c1 | 17.4
9 | CC(C)c1nc(CN(C)C(=O)CNS(=O)(=O)c2cccs2)cs1 | 26.6
10 | O=C(NCCCN1CCOCC1)c1cc(-c2ccccc2)[nH]n1 | -14.3
11 | Cc1ccsc1C(=O)N1Cc2ncn(C)c2C(COCC2CC2)C1 (stereo not given) | 11.4
12 | CC(=O)N1Cc2ccnn2CC(C(=O)NCc2cccnc2)C1 (stereo not given) | 46.6
13 | CN(C)C(=O)CO[C@H]1CO[C@@]2(CCN(Cc3ccsc3)C2)C1 | 24
14 | O=C(c1ccsc1)N1CCC(Nc2cccnn2)CC1 | -85
15 | COc1ccncc1NCc1ccsc1 | 71.3
16 | CCN(CC1CCOC1)C(=O)Nc1ccc(N2CCCCC2)nc1 (stereo not given) | -8.83
17 | CC(C)C(NC(=O)NCCNc1cnccn1)c1cccs1 (stereo not given) | 36.1
18 | Cc1csc(C(Cc2cccs2)NCc2cc3c(cc2C)OCO3)n1 (stereo not given) | 45.45
19 | CS(=O)(=O)c1cnc(CC2CC2)nc1C1CCCNC1 (stereo not given) | 41.7
20 | O=C(Nc1ccccc1F)N1CCN(Cc2noc(C3CC3)n2)CC1 | 11.8
21 | COC(=O)Cn1c(=O)[nH]c2cn(-c3ccc(Cl)cc3)c(=O)n21 | 0.547
22 | O=C(CC1CC1)N1CCC2(COCc3cnc(N4CCOCC4)nc32)C1 (stereo not given) | 61.4
23 | CS(=O)(=O)c1ccc(NCc2ccc(F)cc2)cn1 | -32.7
24 | CC(C)C(=O)N1CCCC(Cc2ncccn2)C1 (stereo not given) | 32.7
25 | N#Cc1cccc(CN2CCCC2Cn2cncn2)c1 (stereo not given) | 7.18

Row | SMILES | INHIBITION [%]
26 | O=S(=O)(N1CCOCC1)N1CCC(Oc2cnccn2)CC1 | 32.8
27 | O=S(=O)(NCCCn1cncn1)c1ccc2c(c1)CCO2 | 44.9
28 | CCc1nccn1CC(=O)N1C[C@@H]2CC[C@H]1CN(c1ncccn1)C2 | -22.4
29 | Cn1cc(CNCC2(O)CCCN(Cc3ccc(F)c(F)c3)C2=O)cn1 (stereo not given) | -34
30 | CCC[C@H]1CN(c2nc(CO)cs2)C[C@@H]1NC(=O)C1CCC1 | 48.2
31 | Cc1cc(C)n2ncc(CN3CCC(n4cc(CCO)nn4)CC3)c2n1 | 58.6
32 | CCn1nc(C)c(C(=O)NCc2csc(C3CC3)n2)c1C | 76.3
33 | c1cncc(CN2CC[C@@H]3[C@@H]2CCN3Cc2ccc3c(c2)OCO3)c1 | -8.51
34 | CN1CCC2(CC1)C(=O)N(CC1CC1)c1ccccc12 | 14.1
35 | Cc1noc(C2CN(S(=O)(=O)C3CC3)Cc3ccnn3C2)n1 (stereo not given) | 34.6
36 | O=C1CSC(c2ccc(F)c(Cl)c2)c2c(n(C3CCOCC3)[nH]c2=O)N1 (stereo not given) | 72.8
37 | O=C(NCc1ccccc1Cn1cncn1)C1CCCCC1 | 30.6
38 | O=C(NCc1nnc2n1CCC2)N(Cc1ccc(F)cc1)C1CC1 | 50.4
39 | COCCCN1CCCN(C(C)C(=O)Nc2cccc(I)c2)CC1 (stereo not given) | 85.1
40 | COc1ccc(-c2cnc(N(C)C)nc2C2CN(C(C)=O)CCO2)cc1 (stereo not given) | 7.52
41 | Cc1ccc(C2CCCCCN2C(=O)Nc2cn[nH]c2)o1 (stereo not given) | -22.05
42 | CCOc1ccccc1C(CC(=O)Nc1ccccn1)NC(C)=O (stereo not given) | -10.45
43 | COc1ccc(N(C(=O)c2ccc(C)nc2)C(C)C)cc1F | 38
44 | CCOCC(=O)NCCc1nc(C)cc(C(F)(F)F)n1 | 20.4
45 | CCC[C@@H]1CN(C(=O)c2ccccc2-c2ccccc2)C[C@H]1N(C)C | 31.7
46 | Cc1ncsc1C(=O)NCCCN1CCCCCC1=O | -21.2
47 | CCc1noc(C(C)N(C)CC(=O)Nc2cccc(C)n2)n1 (stereo not given) | -29.2
48 | COCc1ncn2c1CN(S(=O)(=O)c1ccc(C)cc1)CC2 | 80.3
49 | Cc1cc(C)n(-c2ccc(C(=O)NCC(CO)Cc3cccs3)cc2)n1 (stereo not given) | 23.9
50 | O=C(CCn1cccn1)N1C[C@H]2CC[C@@H](C1)N(Cc1ccccn1)C2=O | 8.47
